B2AR arrestin ag: qHTS assay of beta-arrestin-biased ligands of beta2-adrenergic receptor: NCGC Sytravon Library Screen. Beta-2 adrenergic receptor (Homo sapiens), P07550. HTLA Tango cells, beta-arrestin recruitment, luciferase luminescence, 18 h. Potency, µM (highest dose often 46.1 µM), usual class: activators. 44,000 tested, under 10 active. AID 1347077, 2019
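Tango cell line, 1% FBS DMEM; cpd titration up to 46 microM; 18 hr, 37 degrees C, 5% CO2. Luciferin/ATP substrate mix added, 15 min RT, luminescence. %Activity, CRC fitting, curve-class categorization.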
GALK inh: qHTS Assay for Inhibitors of Human Galactokinase (GALK): NCGC Sytravon Library Screen; Potency, µM (highest dose often 57.5 µM), actives largely listed as inhibitors; P51570; 44,000 tested, under 10 active; recombinant GALK, Kinase-Glo ATP luminescence, 1 h
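5 nM GALK with 35 µM ATP and 100 µM galactose in HEPES pH 8.0, MgCl2, NaCl, DTT, BSA; 1 h RT reaction, remaining ATP detected by Kinase-Glo Plus luminescence after 10 min; qHTS concentration series.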
GPR32 ag: qHTS for Agonists of Human Resolvin D1 Receptor DRV1 | AID 1346428, 2018 | activation, % at 76.9 µM | 2.5% of 48,000 active | CHO-K1 GPR32 beta-arrestin PathHunter luminescence, 90 min; zero percent set by DMSO-only wells | Probable G-protein coupled receptor 32 (Homo sapiens), O75388;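 active means activation of at least 60% and not above a set upper limit, about 1 call in 100 departs from these limits; inconclusive means activation of 40% to 60%, or above that upper limit; inactive means activation under 40%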
Target sequence (O75388 whole entry, looked up): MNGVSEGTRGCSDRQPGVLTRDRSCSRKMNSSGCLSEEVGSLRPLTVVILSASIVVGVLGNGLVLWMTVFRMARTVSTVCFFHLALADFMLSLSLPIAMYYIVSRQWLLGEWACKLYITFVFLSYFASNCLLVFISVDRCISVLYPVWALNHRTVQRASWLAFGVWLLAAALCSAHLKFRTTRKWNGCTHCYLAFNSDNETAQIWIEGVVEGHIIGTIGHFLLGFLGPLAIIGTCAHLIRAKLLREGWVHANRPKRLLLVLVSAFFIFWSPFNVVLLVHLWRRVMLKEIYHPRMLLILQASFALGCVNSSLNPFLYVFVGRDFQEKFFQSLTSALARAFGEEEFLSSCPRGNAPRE
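PathHunter enzyme-fragment complementation, CHO-K1 GPR32 stable line; 2,500 cells/well, overnight attach; cpd 90 min 37 °C 5% CO2; detection reagent 1 h RT; chemiluminescence. DMSO = EC0.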
PTAP-TSG101 blk: qHTS Validation Assay for Inhibitors of HIV-1 Budding by Blocking the Interaction of PTAP/TSG101: Sytravon Library Screen; Fluorescence polarization, FITC-PTAP peptide/Tsg101, 20 min; 44,000 tested, under 10 active; Potency, µM (top dose mostly 115 µM), actives largely listed as inhibitors
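Steps: Tsg101 binding domain (10 uM final) in HEPES pH 7.5/NaCl/Tween 20/EDTA/TCEP; add compound; add FITC-PTAP peptide (50 nM final); incubate 20 min r.t.; read polarization.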
GALC G270D act: A Novel Cell-Based Assay to Identify Small Molecules for B -Galactocerebrosidase; P54803; 145M-Twi-hGALC-G270D cells (Twitcher mouse brain line with human GALC G270D), HMU-beta-Gal fluorescence, 48 h; Potency, µM (top dose mostly 57.5 µM), hits mostly activators; 0.1% of 45,000 active; further: nearly all actives have a fitted effect of over 65% in size
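Fluorescence readout: HMU-β-gal cleavage by mutant GALC (0.1 mM final, citrate/phosphate pH 5.2 with 1 mg/mL taurocholate), stopped with carbonate/bicarbonate plus Triton X-100. Cells: murine Twitcher 145M-Twi expressing human G270D GALC; qHTS for activators.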
A number is an active result; - = inactive; ? = inconclusive; . = not tested or not shown. The list is not random: actives were taken first. Their share in the collection is about 2.6%. Unless noted, the call rests on the fitted dose curve; in most records, active means well fitted curve in the direction sought with a large enough effect; inconclusive means small, poorly fitted or top-dose-only effect, or another doubt; inactive means no such curve, though single readings can be large; an effect the other way counts as inactive or inconclusive.

SMILES	B2AR arrestin ag	GALK inh	GPR32 ag	PTAP-TSG101 blk	GALC G270D act
CN1CCN(C2=Nc3ccccc3Oc3ccc(Cl)cc32)CC1	.	.	-	.	-
COc1ccccc1OCc1nc(-c2cccc(C)c2)no1	-	-	77	-	-
O=C(CCSc1nc(-c2ccco2)cc(C(F)(F)F)n1)Nc1cccc(O)c1	-	-	-	-	22µM
CSc1cccc(N2C(=O)N(CC(=O)NCc3ccccc3Cl)c3ccccc3S2(=O)=O)c1	-	-	67	-	-
CCOC(=O)c1ccc(NC(=O)CC2C(=O)N(c3cccc(OC)c3)C(=O)N2Cc2cccnc2)cc1 (stereo unspecified)	-	-	-	-	.
COc1cc2nc(Cl)nc(N)c2cc1OC	.	.	-	.	-
Cc1cccc(-n2ncc3c(Nc4ccc(C)c(Cl)c4)ncnc32)c1	-	-	73.7	-	-
Cc1ccc(-n2ncc3c(NC4CCCC4)ncnc32)cc1	-	-	112.3	-	-
N#CSCC(=O)O	.	.	-	.	-
Clc1cccc(-n2ncc3c(NC4CCCCCC4)ncnc32)c1	-	-	?	-	-
COc1ccc(-c2noc(COc3ccc(C)cc3C)n2)cc1OC	-	-	-	-	-
Cc1onc(-c2c(Cl)cccc2Cl)c1C(=O)Cl	.	.	-	.	-
CC(C)CNc1ncnc2onc(-c3ccc(Cl)cc3)c12	-	-	90.1	-	-
CCO[C@H](Cc1ccc(OCCc2ccc(OS(C)(=O)=O)cc2)cc1)C(=O)O	.	.	76	.	-
CCOC(=O)c1cccc(Nc2c3c(nc4ccccc24)CCC3)c1	-	-	78	-	-
CCc1ccc(NC(=O)c2cccc(N3CCCS3(=O)=O)c2)cc1	-	-	?	-	-
NS(=O)(=O)c1ccc(CCNc2nccn(-c3cccc(C(F)(F)F)c3)c2=O)cc1	-	-	63	-	-
CCCCCOc1ccc(C2SC(=O)NC2=O)cc1OCC (stereo unspecified)	.	.	-	.	-
COc1ccc(-n2cc(-c3ccccc3)c3c(SC(C)C(C)=O)ncnc32)cc1 (stereo unspecified)	-	-	99	-	-
CN(Cc1cc(Br)cc(Br)c1N)C1CCCCC1	.	.	95	.	-
O=C(NC1CCCC1)c1ccc(CSc2nc3cccnc3n2Cc2ccc(F)cc2)cc1	-	-	-	-	-
CCS(=O)(=O)N1CCc2cc(C(=O)Nc3ccc(Br)cc3F)ccc21	-	-	74	-	-
COc1ccc(/C(C)=C/C(=O)O)c(OC)c1	.	.	-	.	-
CCCCn1c(-c2ccc(C)cc2)c(C)n2c3c(=O)n(C)c(=O)n(C)c3nc12	-	-	85.4	-	-
O=C(N/N=C/c1ccccc1O)c1ccncc1	.	.	95.9	.	-
SMILES	B2AR arrestin ag	GALK inh	GPR32 ag	PTAP-TSG101 blk	GALC G270D act
Cc1ccc(C(=O)Nc2ccc(-c3cn4cccnc4n3)cc2)cc1C	-	-	?	-	-
Cc1ccc(CN2C(=O)C(O)(c3c(C)[nH]c4ccccc34)c3ccccc32)cc1 (stereo unspecified)	-	-	70.0	-	-
CN1C[C@H]2c3ccccc3Oc3ccc(Cl)cc3[C@@H]2C1	.	.	91.8	.	-
COc1ccc(N2CCN(S(=O)(=O)c3ccc(F)c(C(=O)Nc4ccccc4Cl)c3)CC2)cc1	-	-	90.7	-	-
Cc1cccc(Nc2nc(-c3ccccc3)nc3ccccc23)c1	-	-	110	-	-
COc1cccc(CC(=O)Nc2ccc(-c3nc4ccccc4s3)cc2)c1	-	-	?	-	-
Cc1cc(N2CCN(C)CC2)nc2ccc(NC(=O)Nc3ccc(Cl)cc3)cc12	-	-	118.0	-	-
CCOC(=O)c1c(NC(=O)c2nc(S(C)(=O)=O)ncc2Cl)sc(C(C)=O)c1C	-	-	-	-	-
Cc1cccc(-c2nc(SCc3cc(=O)c4c(C)cc(C)cc4[nH]3)n[nH]2)c1	-	-	115.8	-	-
Cc1cc(C)cc(NC(=O)CCN2C(=O)c3ccccc3Sc3ncccc32)c1	-	-	-	-	-
CC(=O)N1c2ccccc2CC1C(=O)N1CCN(c2cccc(C)c2C)CC1 (stereo unspecified)	-	-	116	-	-
COc1ccc(CCNC(=O)c2ccc(Cn3c(=O)c4cccn4c4cccnc43)cc2)cc1OC	-	-	-	-	-
CCc1ccc(C2CC(=O)Nc3cc4c(cc32)OCO4)cc1 (stereo unspecified)	-	-	72	-	-
Cc1nc2c(c(C)nn2-c2ccccc2)c(C)c1CCC(=O)Nc1ccc(F)cc1	-	-	-	-	-
COc1cccc(CNc2nccn(-c3cc(C)cc(C)c3)c2=O)c1	-	-	63	-	-
CC(C)Oc1ccc(CNC(=O)Cn2nc(N3CCN(c4ccccc4)CC3)ccc2=O)cc1	-	-	67.9	-	-
O=S(=O)(Nc1nc2n(n1)C(c1ccccc1)C=C(c1ccc(Cl)cc1)N2)c1ccccc1 (stereo unspecified)	-	-	72.2	?	-
Cc1[nH]cnc1-c1ccc(Cl)cc1	.	.	-	.	-
COc1cc(NS(=O)(=O)c2ccc3[nH]c4c(c3c2)CCCC4)cc(OC)c1OC	-	-	82.2	-	-
CN1Cc2cc(C(=O)N3CCC(C4CCNCC4)CC3)ccc2NC(CC(=O)O)C1=O (stereo unspecified)	.	.	-	.	-
CS(=O)(=O)Nc1ccc(-c2nc3ccccc3s2)cc1	-	-	100.3	-	-
COc1ccc(-c2cn3nc(N4CCC(C(=O)Nc5cccc(Cl)c5)CC4)sc3n2)cc1	-	-	78	-	-
O=S(=O)(NCc1ccc(F)cc1)c1ccc2[nH]c3c(c2c1)CCCCC3	-	-	-	-	-
CCCOc1ccc(NC(=O)CC2C(=O)N(c3ccc(Cl)cc3)C(=O)N2CCc2ccncc2)cc1 (stereo unspecified)	-	-	-	-	.

Bioassay records (PubChem BioAssay)
